Experimental findings from PubChem BioAssay (NCATS) are described below.

A short description of test [1]: qHTS profiling of the MIPE4 collection as inhibitors of Plasmodium falciparum (3D7) proliferation (AID 743344; call rule not given here;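 also: scaled between DMSO vehicle wells and 0.29 µM artemisinin as full inhibition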). The following applies: P. falciparum 3D7 in erythrocytes, SYBR Green DNA fluorescence, 72 h; at 28.5 µM unless noted. In a few lines: (§1)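 Parasite DNA was quantified by SYBR Green I fluorescence (ex 485, em 535 nm) after overnight lysis in saponin/Triton buffer at room temperature. Cultures at 0.3% parasitemia and 2.5% hematocrit were first exposed to compound for 72 h at 37 C; signals were normalised to artemisinin (0.29 uM) and vehicle wells.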
(In qHTS, concentration-response curves come from the screen itself.)

A short description of test [2]: qHTS profiling of the MIPE4 collection as inhibitors of Plasmodium falciparum (DD2) proliferation (AID 743345; call rule not given here). The following applies: P. falciparum Dd2 in erythrocytes, SYBR Green DNA, 72 h; at 28.5 µM unless noted. Summed up: as §1
Test [3] is described as follows: qHTS profiling of the MIPE4 collection as inhibitors of Plasmodium falciparum (DD2) proliferation (Rep 2) (AID 743346; call rule not given here). Particulars: P. falciparum Dd2 in erythrocytes, SYBR Green DNA, 72 h; at 28.5 µM unless noted. In a few lines:
as §1

Test [4] is described as follows: qHTS profiling of the MIPE4 collection as inhibitors of Plasmodium falciparum (HB3) proliferation (AID 743347; call rule not given here;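 also: plate controls were DMSO vehicle wells for no effect and artemisinin wells for full effect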). Particulars: P. falciparum HB3 in erythrocytes, SYBR Green DNA, 72 h; at 28.5 µM unless noted. In a few lines: as §1
Test [5] can be described thus: qHTS for Inhibitors of the Functional Ribonucleoprotein Complex (vRNP) of Lassa (LASV) Arenavirus: LASV Primary Screen - GLuc reporter signal (AID 1347082; calls by dose curve; tested in HEK293 reporter line; also: nearly all actives have a fitted effect of over 60% in size; also: potency is read from the fitted curve at half-maximal effect; as to activity change, negative = inhibition: % is scaled to controls: 0 for no effect and ±100 for the full control effect).
A short description of test [6]: qHTS for Inhibitors of the Functional Ribonucleoprotein Complex (vRNP) of Lassa (LASV) Arenavirus: Viability assay - alamar blue signal for LASV Primary Screen (AID 1347083; calls by dose curve; tested in HEK293 reporter line; also: nearly all actives have a fitted effect of over 80% in size; also: potency is read from the fitted curve at half-maximal effect).
Test [7] is described as follows: qHTS for Inhibitors of the Functional Ribonucleoprotein Complex (vRNP) of Lymphocytic Choriomeningitis Arenaviruses (LCMV): Viability assay - alamar blue signal for LCMV Primary Screen (AID 1347085; calls by dose curve; tested in HEK293 reporter line; also: nearly all actives have a fitted effect of over 80% in size; also: potency is read from the fitted curve at half-maximal effect).
For test [8], the target named is Nucleoprotein (Lymphocytic choriomeningitis virus (strain Armstrong)) (UniProt P09992). Kind of test: qHTS for Inhibitors of the Functional Ribonucleoprotein Complex (vRNP) of Lymphocytic Choriomeningitis Arenaviruses (LCMV): LCMV Primary Screen - GLuc reporter signal (AID 1347086). Also: % is scaled to controls: 0 for no effect and ±100 for the full control effect; nearly all actives have a fitted effect of over 70% in size.
Nucleoprotein (Lymphocytic choriomeningitis virus (strain Armstrong)), sequence (P09992 whole entry, looked up): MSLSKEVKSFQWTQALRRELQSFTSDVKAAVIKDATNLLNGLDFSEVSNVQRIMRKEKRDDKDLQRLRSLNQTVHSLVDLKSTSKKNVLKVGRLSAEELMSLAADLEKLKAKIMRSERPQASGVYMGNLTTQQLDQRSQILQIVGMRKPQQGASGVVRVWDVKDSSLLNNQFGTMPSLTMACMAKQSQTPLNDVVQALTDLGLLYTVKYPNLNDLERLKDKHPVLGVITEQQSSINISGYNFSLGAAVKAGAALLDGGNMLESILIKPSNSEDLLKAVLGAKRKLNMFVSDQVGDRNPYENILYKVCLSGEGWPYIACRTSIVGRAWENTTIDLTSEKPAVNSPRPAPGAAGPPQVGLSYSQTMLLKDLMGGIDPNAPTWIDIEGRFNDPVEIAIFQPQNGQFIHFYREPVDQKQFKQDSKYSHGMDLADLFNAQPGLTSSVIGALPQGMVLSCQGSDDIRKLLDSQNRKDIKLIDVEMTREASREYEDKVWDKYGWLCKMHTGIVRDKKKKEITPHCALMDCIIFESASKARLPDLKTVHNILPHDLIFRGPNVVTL
The test system of another test is CRL-7250. Put plainly: qHTS assay to identify novel small-molecules to repurpose for Merkel cell carcinoma treatment (AID 1296009; active = well fitted curve in the direction sought with a large enough effect; an effect the other way counts as inactive or inconclusive; also: nearly all actives have a fitted effect of over 60% in size). The following applies: MCC and control cell lines, CellTiter-Glo viability, 72 h; series mostly up to 92 µM. Summed up:
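CellTiter-Glo luminescence after 72 hr compound exposure at 37 degree celsius gave cell viability. Libraries NPC and MIPE were run as 8- and 11-point dose responses; RLUs normalized to DMSO (negative) and no-cell (cytotoxicity) controls.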

Test [9] can be described thus: Confirmatory qHTS to identify inhibitors of SARS-CoV-2 cell entry (AID 1645844). Also: potency is read from the fitted curve at half-maximal effect; nearly all actives have a fitted effect of over 45% in size. In a few lines: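 HEK293-ACE2, overnight seeding; cpd 1 h, 37C/5% CO2; + SARS-CoV-2-S MLV PP (Wuhan-Hu-1, ΔC19); 48 h; Bright-Glo luminescence. Data normalised to S PP and bald PP wells.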
Test [10] is described as follows: Cytotoxicity counterscreen for inhibitors of SARS-CoV-2 cell entry (AID 1645845). Also: nearly all actives have a fitted effect of over 50% in size. Summed up: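 Counterscreen run in the same HEK293-ACE2 line as the pseudotyped-particle entry assay, without particles. Viability after 48 h at 37 C was read as ATP luminescence, scaled between cell-containing and cell-free wells.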
A general note: A counterscreen serves to expose hits that act by an unwanted route or on another target.

Test [11] in a line: Primary qHTS to identify inhibitors of SARS-CoV-2 cell entry (AID 1645846). Also: nearly all actives have a fitted effect of over 45% in size. Also: potency is read from the fitted curve at half-maximal effect. Particulars: activity change, negative = inhibition: at 57.1 µM (top of the series) unless noted. In a few lines: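 Entry measured by luciferase signal 48 h after adding SARS-CoV-2-S pseudotyped MLV particles to HEK293-ACE2 cells preincubated 1 h with compounds. Normalisation: bald particles and spike particles.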

Test [12] deals with Alpha-galactosidase (Coffea arabica) (UniProt Q42656). Put plainly: Counterscreen for Glucocerebrosidase Inhibitors: qHTS Assay for Coffee Bean alpha-Galactosidase at pH 4.5 (AID 957; active = well fitted curve in the direction sought with a large enough effect; an effect the other way counts as inactive or inconclusive;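 also: plate controls were enzyme alone for no effect and no enzyme for full effect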). In a few lines:
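Fluorogenic read-out: 4-methylumbelliferone at Ex 365/Em 440 nm after NaOH/glycine stop (pH 10). Enzyme 2 nM, 4-MU-alpha-galactoside 80 uM, citrate buffer pH 4.5, 20 min RT; normalized to no-enzyme and enzyme controls.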

Test [13] shares this target. Put plainly: Counterscreen for Glucocerebrosidase Inhibitors: qHTS Assay for Coffee Bean alpha-Galactosidase at pH 5.9 (AID 998; active = well fitted curve in the direction sought with a large enough effect; an effect the other way counts as inactive or inconclusive;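 also: plate controls were uninhibited enzyme for no effect and no-enzyme basal signal for full effect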). Summed up:
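Enzyme 2 nM + cpd (0.7 nM–77 uM titration) + 4-MU-alpha-Gal 80 uM, pH 5.9 citrate/Tween-20, RT 20 min, NaOH/glycine stop pH 10, fluor 365/440. Normalized to no-enzyme and full-activity controls; Hill-fit AC50.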

Test [14] is described as follows: Validation screen for inhibitors of Lassa infection (AID 463096). Also: % is scaled to controls: 0 for no effect and ±100 for the full control effect.
Test [15] can be described thus: Inducers of the Endoplasmic Reticulum Stress Response (ERSR) in human glioma: Validation (AID 504836; active = well fitted curve in the direction sought with a large enough effect; an effect the other way counts as inactive or inconclusive; also: 0% is about no effect). Summed up: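 Stably transfected U87-MG glioma cells carrying a GRP78-based luciferase sensor; 16 h compound incubation. Luminescence end-point read 10 min after Bright-Glo addition at room temperature.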
Test [16] addresses Nuclear receptor subfamily 1 group I member 3 (Homo sapiens) (UniProt Q14994). Kind of test: Primary qHTS for antagonist of constitutive androstane receptor (CAR) against the NCATS DSHEA and TCM libraries (AID 1794836; active = well fitted curve in the direction sought with a large enough effect; an effect the other way counts as inactive or inconclusive;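 also: HepG2 cells stably expressing hCAR with CYP2B6 luciferase reporter stimulated by CITCO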). In a few lines:
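HepG2-CYP2B6-hCAR cells, attached 5 h, given compounds plus CITCO agonist […], incubated 24 h at 37 C. Luciferase luminescence read, multiplexed with CellTiter-Fluor viability (Ex/Em 405/540 nm).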

Test [17] in a line: KB-8-5-11 P-gp reporter qHTS against the NCATS DSHEA and TCM libraries (AID 1919977; active = well fitted curve in the direction sought with a large enough effect; an effect the other way counts as inactive or inconclusive; also: 0% is about no effect). In a few lines: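 CellTiter-Glo luminescence measured viability after ~72 h exposure (37C, 5% CO2) of KB-8-5-11 cervical adenocarcinoma cells overexpressing P-gp. Colchicine was omitted during assay. Substances were tested as titrations.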

Results filed as inconclusive are left out. Activity calls are given as the source filed them. Unless noted, calls follow the shape of the full dose curve.

Alpha-galactosidase (Coffea arabica), sequence (Q42656 whole entry, looked up): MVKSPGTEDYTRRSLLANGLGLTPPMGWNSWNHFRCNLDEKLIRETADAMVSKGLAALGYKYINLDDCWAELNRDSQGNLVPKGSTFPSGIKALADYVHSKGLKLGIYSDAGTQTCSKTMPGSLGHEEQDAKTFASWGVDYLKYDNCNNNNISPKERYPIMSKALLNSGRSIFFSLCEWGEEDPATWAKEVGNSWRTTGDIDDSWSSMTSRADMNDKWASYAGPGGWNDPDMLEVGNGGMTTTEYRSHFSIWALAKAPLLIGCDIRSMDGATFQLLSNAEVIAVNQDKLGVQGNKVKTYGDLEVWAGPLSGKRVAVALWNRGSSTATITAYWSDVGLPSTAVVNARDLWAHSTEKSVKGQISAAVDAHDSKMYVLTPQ
Nuclear receptor subfamily 1 group I member 3 (Homo sapiens), sequence (Q14994 whole entry, looked up): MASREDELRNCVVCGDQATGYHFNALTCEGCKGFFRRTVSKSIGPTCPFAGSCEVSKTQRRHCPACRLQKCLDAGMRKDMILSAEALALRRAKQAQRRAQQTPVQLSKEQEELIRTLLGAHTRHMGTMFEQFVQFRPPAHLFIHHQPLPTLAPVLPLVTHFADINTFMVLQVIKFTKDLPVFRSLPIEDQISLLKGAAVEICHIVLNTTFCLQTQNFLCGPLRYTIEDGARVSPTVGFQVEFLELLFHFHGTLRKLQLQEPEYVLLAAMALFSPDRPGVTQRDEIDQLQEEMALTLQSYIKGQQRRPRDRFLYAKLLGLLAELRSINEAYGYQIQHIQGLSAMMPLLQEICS

In test [1], `CC=CCC=CCCC(=O)[C@H]1O[C@@H]1C(N)=O` displayed a parasite growth, % of DMSO control of 65.1%. In [2], this molecule came in with a parasite growth remaining, % of DMSO control (lower = more inhibition) of 87.5%. The same molecule registered a parasite growth, % of control (lower = inhibition) in [3] of 60%. The growth, % of control in test [4] was determined as 71.3%. Further, the Potency result (in test [5]; in test [6]; in [7]; in test [8]; in the test on CRL-7250) was “inactive” each time.
As to `CCC(c1ccc(O)cc1)C(CC)c1ccc(O)cc1` (centres undefined), the Potency entry (in [5]; in test [6]; in test [7]; in [10]; with CRL-7250) was “inactive” each time. In addition, the Potency in [9] is 27.1 µM (active). Moreover, in test [11], the activity change, negative = inhibition was -63.9%.
Consider `COc1cc(NC(=O)c2ccc(-c3ccc(Cl)cc3)o2)cc(OC)c1`, for which the Potency in test [5] was 34.3 µM (active); in [6] it was 15.3 µM (active); in test [7], 21.7 µM (active). Moreover, the Potency result (in test [10]; in the test on CRL-7250) was “inactive” each time. Moreover, the activity change, negative = inhibition in [11] was -4.11%.
For `CC(Cc1ccc(O)c(O)c1)(NN)C(=O)O` (centres undefined), the Potency result (in [5]; in test [6]; in [7]; in test [8]; in test [10]; in the test on CRL-7250) was “inactive” in each case. For the same molecule, the activity change, negative = inhibition in test [11] was -34.1%.
Turning to `COc1ccccc1N1CCN(CCN(C(=O)C2CCCCC2)c2ccccn2)CC1`, the result in test [12], in [13] and in test [15] was inactive. The Potency entry (in [14]; in [5]; in test [6]; in test [7]; in test [8]; in the test on CRL-7250) was “inactive” in each case.
Take `COc1ccc([C@@H]2CNC(=O)C2)cc1OC1CCCC1`: the Potency entry (in [5]; in test [8]; in the test with CRL-7250) was “inactive” each time. The Potency in test [6] was 2.73 µM (active); in test [7], 3.43 µM (active). For the same molecule, the activity change, negative = inhibition in test [11] is 2.39%.
As for `Cc1ccc(O)c(C(CCN(C(C)C)C(C)C)c2ccccc2)c1` (centres undefined), the parasite growth remaining, % of DMSO control (lower = more inhibition) in test [2] stood at 32%. Also, the Potency entry (in test [5]; in test [6]; in test [7]; in test [8]; in [10]; with CRL-7250) was “inactive” in each case.
For the molecule `COc1cc(O)c2c(c1)C(=O)c1cc(C)cc(O)c1C2=O`, the Potency entry (in test [5]; in [6]; in [7]; in test [8]; in test [16]; with CRL-7250) was “inactive” in each case. The outcome in test [17] was inactive.
Consider `c1coc(CNc2ncnc3nc[nH]c23)c1`, for which the parasite growth, % of DMSO control in [1] was found to be 71.1%. The molecule also came in with a parasite growth, % of control (lower = inhibition) in test [3] of 80%. The same molecule had a growth, % of control in test [4] of 65.3%. The Potency result (in test [5]; in test [6]; in test [7]; in test [8]; in test [10]; in the test on CRL-7250) was “inactive” in each case. The activity change, negative = inhibition in [11] came out at 0.628%.
Consider `Nc1ccc(C(=O)Nc2cccc(-c3nc(N4CCOCC4)c4oc5ncccc5c4n3)c2)cn1`, for which the Potency result (in test [5]; with CRL-7250) was “inactive” in each case. The Potency is 1.22 µM (active) in test [6], 0.968 µM (active) in test [7], 0.192 µM (active) in test [9] and 0.891 µM (active) in [11].
